CYP2C9 act: CYP2C9 (human) activation; activation factor at 5 µM; P11712; recombinant CYP2C9, luciferin-H conversion, luminescence; active compounds read high; factor 1 = untreated enzyme, 0 = blocked; 96,000 tested, 1.4% active; AID 1024;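 active means activation factor of 2 or more for CYP2C9 at a 5 µM dose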;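 further: 0 = sulfaphenazole-blocked wells and 1 = vehicle-only wells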
CYP2C19 inhib: blocks human cytochrome P450 2C19; AID 778; P33261; CYP2C19 Supersomes, luciferin-H EGE luminescence, 30 min; inhibition, % at 5 µM; 96,000 tested, 21% active;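 active means CYP2C19 inhibition above a set limit at 5 µM in the primary screen, cut at about 50% in these data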;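 further: plate controls were negative control wells for no effect and 2.5 mM tranylcypromine positive control for full effect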
Target sequence (P33261 whole entry, looked up): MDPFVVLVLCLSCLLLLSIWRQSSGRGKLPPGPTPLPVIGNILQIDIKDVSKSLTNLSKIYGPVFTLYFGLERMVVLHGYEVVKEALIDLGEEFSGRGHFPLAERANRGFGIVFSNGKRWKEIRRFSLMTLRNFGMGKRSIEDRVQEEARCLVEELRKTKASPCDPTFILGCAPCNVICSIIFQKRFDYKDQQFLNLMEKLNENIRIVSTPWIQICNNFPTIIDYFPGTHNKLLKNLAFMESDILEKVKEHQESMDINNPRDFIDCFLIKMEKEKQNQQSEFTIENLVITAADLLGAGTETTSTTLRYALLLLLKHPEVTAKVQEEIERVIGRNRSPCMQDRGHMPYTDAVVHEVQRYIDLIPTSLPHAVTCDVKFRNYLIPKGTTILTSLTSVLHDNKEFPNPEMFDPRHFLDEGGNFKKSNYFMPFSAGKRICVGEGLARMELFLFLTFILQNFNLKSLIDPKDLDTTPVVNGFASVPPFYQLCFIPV
Cav32 inh: human Cav3.2 channel inhibition, primary screen; O95180; B-score at 10 µM; Cav3.2-expressing cells, Fluo-4 calcium fluorescence FDSS; active compounds read low; 100,000 tested, 4% active;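 active means single-dose well whose peak fluorescence ratio is a statistical outlier from its plate by either plate-standardised score or position-corrected B-score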
CYP2C19 activ: cytochrome P450 2C19 (human) activation; P33261; recombinant CYP2C19, luciferin-H EGE luminescence; active compounds read high; 0 = fully inhibited enzyme, 1 = untreated enzyme; activation factor at 5 µM; 96,000 tested, under 10 active; AID 1025;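 active means activation factor of at least 2 at 5 µM in the primary screen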;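 further: 0 = wells with 2.5 mM tranylcypromine and 1 = vehicle-only wells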
CYP2C9 inhib: human CYP2C9 inhibition. CYP2C9 Supersomes, luciferin-H conversion, luminescence. inhibition, % at 5 µM. 96,000 tested, 20% active;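 active means blocking of liver enzyme CYP2C9 beyond about 50% at 5 µM, limit read from the data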
Active calls of the source: *; . = no result shown. Most compounds without a hit are left out; they make up all but 27% or so of the library.

SMILES | CYP2C9 act | CYP2C19 inhib | Cav32 inh | CYP2C19 activ | CYP2C9 inhib
O=S(=O)(c1ccc(Oc2ccc(Cl)cc2)c(S(=O)(=O)N2CCCCC2)c1)N1CCCCC1 | 0.6 | 8.2 | -3.49* | 0.9 | 38.9
CCC1Oc2ccc(C)cc2N(CC(=O)NCCN2C(C)CCCC2C)C1=O (stereo not drawn) | 1.1 | -0.8 | 1.1 | 1 | -7.9
Cc1cccc(/C(N)=N/OC(=O)c2cccs2)c1 | 0.6 | 22.5 | 0.146 | 0.8 | 37.6
CC1CCN(CCNC(=O)C2CCCN(S(=O)(=O)c3cccc4nonc34)C2)CC1 (stereo not drawn) | 0.9 | 7.7 | . | 0.9 | 14.5
COc1cc(C)c(S(=O)(=O)n2ccc(C)n2)cc1C | 1.6 | 82.9* | -2.09 | 0.2 | -64.7
COc1ccc(C(C)=O)cc1CSCCC#N | 1 | 7.6 | 0.804 | 0.9 | 3.4
COc1ccc(/C=N/NC(=O)C(=O)N2CCN(c3ccccc3OC)CC2)cc1 | 0.6 | 6.9 | 0.0699 | 0.9 | 35.5
Cc1ccc(OCC(=O)NNC(=O)C2CCN(c3nc(C)cc(C)n3)CC2)cc1 | 1 | 12.4 | -0.204 | 0.9 | -0.1
CC(=O)Nc1ccc(N2CCCCC2)c(C(=O)Nc2cccc(C)c2)c1 | 0.4 | 50.3* | -0.622 | 0.5 | 56.7*
CN1C[C@@H]2C(c3ccc(C(F)(F)F)cc3)C3(c4cccnc4)CC2(C3)[C@H]1c1ccccc1 (stereo partly drawn) | . | . | 0.0411 | . | .
CCCc1cc(C(=O)N2CCN(C(c3ccccc3)c3ccccc3)CC2)no1 | 0.2 | 6.0 | -2.07 | 0.9 | 82.7*
O=C(Nc1ccc(Cc2ccncc2)cc1)C1CCC(N2C(=O)C3C4C=CC(C5CC45)C3C2=O)CC1 (stereo not drawn) | 0.3 | 40.5 | -1.52 | 0.6 | 74.2*
CCOC(=O)c1c(C)nc2c(c1-c1cc(OC)ccc1OC)C(=O)c1ccccc1-2 | 1.1 | 22.3 | 0.382 | 0.8 | -8.2
COc1ccc(OC)c(C(c2nnnn2CCC(C)C)N2CCN(C(=O)c3ccco3)CC2)c1 (stereo not drawn) | 0.3 | 66.9* | -0.846 | 0.3 | 74.3*
COc1ccc(-n2c(Cc3cccn3C)nnc2SCC(=O)Nc2ccccc2C)cc1 | 0.7 | 18.2 | -6.4* | 0.8 | 31.2
Clc1ccc(CSc2ncccn2)cc1 | 1.1 | 12.4 | -1.38 | 0.9 | -6.6
FC(F)(F)c1cccc(Cn2nnnc2-c2cc(Cl)cc(Cl)c2)c1 | 0.4 | 89.4* | -3.41 | 0.1 | 61.9*
Cn1c(CCNC(=O)C(C)(C)C)nc2ccccc21 | 0.9 | 26.3 | 0.179 | 0.7 | 7.0
Cc1cccc(-c2noc(CCCOc3ccc(Cl)cc3Cl)n2)c1 | 0.6 | 29.9 | -3.66 | 0.7 | 39.1
COc1ccc2c(c1)NC(=O)CC(c1ccccc1)=N2 | 0.5 | 74.7* | 0.73 | 0.3 | 49.1
COc1ccc(N2CCN(S(=O)(=O)c3ccc(C(=O)NCc4ccco4)cc3)CC2)cc1 | . | . | -3.86* | . | .
O=c1oc2ccccc2cc1C1=Nn2c(nnc2-c2cccnc2)SC1 | 0.8 | 10.4 | 0.725 | 0.9 | 22.2
CSc1nnc([C@@H](NC(=O)OC(C)(C)C)C(C)C)o1 | 0.8 | 37.8 | 0.201 | 0.6 | 20.8
Cc1ccc(-c2nn3c(C)nnc3c3ccccc23)cc1S(=O)(=O)N1CCN(CCO)CC1 | 0.8 | 1.5 | 2.53 | 1 | 16.0
Cc1cc(C(=O)OCc2nnc(-c3ccccc3)o2)c(C)n1-c1ccccc1 | 0.4 | 45.6 | -2.99 | 0.5 | 64.0*
SMILES | CYP2C9 act | CYP2C19 inhib | Cav32 inh | CYP2C19 activ | CYP2C9 inhib
COc1ccc(OC)c(N(CC(=O)NCCSc2ccccc2)S(C)(=O)=O)c1 | 0.1 | 93.7* | 0.65 | 0.1 | 89.6*
Cc1ccc(NC(=O)c2cccc(N3C(=O)CCC3=O)c2)nc1 | 1 | -23.5 | 1.37 | 1.2 | -1.4
Cc1ccccc1C(=O)c1c[nH]c(C(=O)NCc2cccs2)c1 | 1 | -7.2 | -0.661 | 1.1 | -1.6
O=C(O)C1C2C=CC(C2)C1C(=O)NC(c1ccccc1)c1ccccc1 (stereo not drawn) | 1.3 | -17.4 | 0.0531 | 1.2 | -34.8
CCOC(=O)c1cnc2nc(NCc3ccc(OCc4ccccc4)cc3)[nH]n2c1=O | 0.1 | 19.4 | -0.0563 | 0.8 | 87.1*
COCCn1c(C)cc(C(=O)COC(=O)CCN2C(=O)c3ccccc3C2=O)c1C | 0.9 | 33.0 | 0.6 | 0.7 | 13.5
CCOC(=O)N1CCC(NC(=O)c2ccc3c(c2)N(Cc2ccccc2)CCS3)CC1 | 0.1 | 85.2* | -1.84 | 0.1 | 91.5*
CC(=O)NCc1cc(-c2nn(C)c(=O)c3ccccc23)ccc1C | 0.7 | -4.7 | 2.11 | 1 | 27.3
Cc1ccc(S(=O)(=O)N2CCN(C(=O)CSC3CCCC3)CC2)c(C)c1 | 1.4 | 76.4* | -3.73 | 0.2 | -38.6
